# Test results as given in the supplement of paper PMC8728848.
# Many of the other results were omitted from the sample, so the strongest signals are more common in it than they were.
# What was measured:
# Assay in all cases: glycan array binding signal (z-score within array); higher = stronger binding
# Conditions in all cases: glycan notation: IUPAC condensed, linker removed
# [1] = target: GlcNAc(b1-6)Gal(b1-4)GlcNAc
# In short: (§1)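 Negative Z-scores can be read as non-binding. The Z-score is calculated within each array and then averaged across arrays of one protein sequence at different concentrations or buffers and across linkers. Arrays, 3228 in all, were curated from the Consortium for Functional Glycomics database and kept only where the protein sequence was available.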
# [2] = target: Kdn(a2-3)Gal(b1-4)[Fuc(a1-3)]GlcNAc
# In short: as §1
# Kdn(a2-6)Gal(b1-4)GlcNAc = target: Kdn(a2-6)Gal(b1-4)GlcNAc
# In short: as §1
# [3] = target: Man(a1-2)Man(a1-3)[Man(a1-6)]Man(a1-6)[Man(a1-2)Man(a1-3)]Man(b1-4)GlcNAc(b1-4)GlcNAc
# In short: as §1
# [4] = target: Man(a1-2)Man(a1-6)[Man(a1-3)]Man(a1-6)[Man(a1-2)Man(a1-2)Man(a1-3)]Man(b1-4)GlcNAc(b1-4)GlcNAc
# In short: as §1
# Man(a1-6)Man = target: Man(a1-6)Man
# In short: as §1
# [5] = target: Neu5Ac(a2-3)Gal(b1-3)GalNAc
# In short: as §1
# [6] = target: Neu5Ac(a2-3)Gal(b1-4)GlcNAc(b1-3)Gal(b1-4)GlcNAc(b1-3)Gal(b1-4)GlcNAc(b1-2)Man(a1-3)[Neu5Ac(a2-3)Gal(b1-4)GlcNAc(b1-3)Gal(b1-4)GlcNAc(b1-3)Gal(b1-4)GlcNAc(b1-2)Man(a1-6)]GalNAc
# In short: as §1
# [7] = target: Neu5Ac(a2-3)Gal(b1-4)GlcNAc(b1-6)[Gal(b1-3)]GalNAc
# In short: as §1
# [8] = target: Neu5Ac(a2-3)Gal(b1-4)GlcNAc(b1-6)[Neu5Ac(a2-3)Gal(b1-3)]GalNAc
# In short: as §1
# Neu5Ac(a2-6)Gal = target: Neu5Ac(a2-6)Gal
# In short: as §1
# [9] = target: Neu5Ac(a2-6)Gal(b1-4)GlcNAc(b1-2)Man(a1-3)[Gal(b1-4)GlcNAc(b1-2)Man(a1-6)]Man(b1-4)GlcNAc(b1-4)GlcNAc
# In short: as §1
# [10] = target: Neu5Ac(a2-6)Gal(b1-4)GlcNAc(b1-2)Man(a1-6)[Gal(b1-4)GlcNAc(b1-2)Man(a1-3)]Man(b1-4)GlcNAc(b1-4)GlcNAc
# In short: as §1
# [11] = target: Neu5Ac(a2-6)Gal(b1-4)GlcNAc(b1-3)GalNAc
# In short: as §1
# [12] = target: Neu5Gc(a2-3)Gal(b1-4)[Fuc(a1-3)]GlcNAc
# In short: as §1
binder,measurement,setting,value
"AT5G17240(42) (Arabidopsis thaliana), Q6NQJ8 (protein) MDLEHQTMETFLRWAAEIGISDSIDSSRFRDSCLGHSLSVSDFPDAGGRGLGAARELKKGELVLKVPRKALMTTESIIAKDLKLSDAVNLHNSLSSTQILSVCLLYEMSKEKKSFWYPYLFHIPRDYDLLATFGNFEKQALQVEDAVWATEKATAKCQSEWKEAGSLMKELELKPKFRSFQAWLWASATISSRTLHVPWDSAGCLCPVGDLFNYDAPGDYSNTPQGPESANNVEEAGLVVETHSERLTDGGFEEDVNAYCLYARRNYQLGEQVLLCYGTYTNLELLEHYGFMLEENSNDKVFIPLETSLFSLASSWPKDSLYIHQDGKLSFALISTLRLWLIPQSQRDKSVMRLVYAGSQISVKNEILVMKWMSEKCGSVLRDLPTSVTEDTVLLHNIDKLQDPELRLEQKETEAFGSEVRAFLDANCLWDVTVLSGKPIEFSRKTSRMLSKWRWSVQWRLSYKRTLADCISYCNEKMNNLLGTQDRLRDL",glycan array binding signal (z-score),[1],1.88
same,glycan array binding signal (z-score),[2],-0.336
same,glycan array binding signal (z-score),Kdn(a2-6)Gal(b1-4)GlcNAc,-0.164
same,glycan array binding signal (z-score),[3],0.607
same,glycan array binding signal (z-score),[4],-0.172
same,glycan array binding signal (z-score),Man(a1-6)Man,0.232
same,glycan array binding signal (z-score),[5],-0.438
same,glycan array binding signal (z-score),[6],2.21
same,glycan array binding signal (z-score),[7],-0.303
same,glycan array binding signal (z-score),[8],-0.407
same,glycan array binding signal (z-score),Neu5Ac(a2-6)Gal,0.474
same,glycan array binding signal (z-score),[9],-0.171
same,glycan array binding signal (z-score),[10],-0.325
same,glycan array binding signal (z-score),[11],-0.543
same,glycan array binding signal (z-score),[12],-0.299
